Drawing on PubChem BioAssay, this text covers composite z-score and z-score for six molecules.

The nature of assay [1]: compounds binding Alexa647 anti-His antibody – biochemical, small-molecule microarray, 635 nm fluorescence, artefact control for SMM control protein annotation, primary screen (AID 1128).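 Further: score merges feature fluorescence with signal-to-noise for each printed compound spot.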 The note with it: higher = more signal.
The subject of assay [2] is Human papillomavirus type 1a E7 protein (residues 1-88). Nature of the assay: HPV1a E7 small-molecule binders, primary screen, biochemical, small-molecule microarray, residues 1-88, 635 nm (AID 1129). The note with it: small-molecule microarray binding, fluorescence 635 nm; higher = more signal.
In assay [3] the target is Focal adhesion kinase 1 (Homo sapiens) (UniProt Q05397). Nature of the assay: PTK2 protein binding on printed compound slides – biochemical, small-molecule microarray, 635/667 nm fluorescence, BSA, DTT, primary screen (AID 1130).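 Further: composite of spot emission at 667 nm and signal to noise over triplicate slides.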 The note with it: 635 nm fluorescence, higher = more signal.
The subject of assay [4] is Fibrinogen (Alexa647-labelled). Nature of the assay: Alexa647-fibrinogen binding to printed small molecules – biochemical, small-molecule microarray, 635/667 nm fluorescence, artefact control for SMM control-protein annotation, profiling panel (AID 1131).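 Further: z-score merges 667 nm fluorescence with per-spot signal-to-noise over triplicate slides.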 The note with it: fibrinogen-A647 binding fluorescence, higher = more signal.
Assay [5] deals with Follistatin (Homo sapiens) (UniProt P19883). The experiment in a line: FST protein binding to printed compounds – biochemical, small-molecule microarray, 635/667 nm fluorescence, primary screen (AID 1132). The following applies: 635 nm fluorescence, higher = more signal.
For assay [6], the target named is Fibroblast growth factor 2 (Homo sapiens) (UniProt P09038). The experiment in a line: basic fibroblast growth factor binding to printed compounds – biochemical, small-molecule microarray, 635/667 nm fluorescence, primary screen (AID 1133). The following applies: FGF2, fluorescence 635/667, higher = more signal.
Assay [7] can be described thus: JC-1 mitochondrial potential readout, lung cancer cells – cell-based, A549, JC-1 fluorescence, basal, 24 h, 100 nL, profiling panel (AID 1138).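 Further: A549 lung adenocarcinoma cells under basal conditions with no added stimulus; test concentration not given here.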 The following applies: higher = more signal.
The subject of the next assay is Lefty1. Nature of the assay: Lefty1 protein binding to printed compounds – biochemical, small-molecule microarray, 635/667 nm fluorescence, primary screen (AID 1139). The note with it: fluorescence 635/667, higher = more signal.
For assay [8], the system named is wheat germ agglutinin (Triticum aestivum), Alexa647-labelled. The experiment in a line: Alexa647-WGA lectin binding to printed small molecules – biochemical, small-molecule microarray, 635/667 nm fluorescence, artefact control for SMM control-protein annotation, profiling panel (AID 1140).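 Further: score merges 667 nm feature emission with signal to noise over triplicate slides.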 The following applies: WGA-A647 binding, 635 nm fluorescence, higher = more signal.

Assay [9] deals with Luciferin 4-monooxygenase (Photinus pyralis) (UniProt P08659). Nature of the assay: inhibition of purified Photinus pyralis luciferase – biochemical, luminescence, purified enzyme, 2006 set, primary screen (AID 1141).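 Further: cell-free assay with purified firefly luciferase at 100 ng per well in PBS; test concentration not given here.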 The following applies: purified firefly luciferase, SteadyGlo luminescence, 30 min; higher = more signal, called active from +8 up or from −8 down.
In assay [10] the test system is Wnt5a (protein binding on small-molecule microarray). The experiment in a line: small molecules binding Wnt5a protein – biophysical, small-molecule microarray, 635/667 nm fluorescence, primary screen (AID 1142).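 Further: fluorescence read at 667 nm with signal to noise per printed feature.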 The following applies: 635 nm fluorescence, higher = more signal.
Assay [11] can be described thus: ATP-based viability of Huh7 replicon cells – cell-based, CellTiter-Glo luminescence, basal, 48 h, cytotoxicity control for HCV replication inhibitor project, primary screen (AID 1143).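 Further: Huh7 hepatoma cells carrying a hepatitis C replication reporter with no stimulus; test concentration not given here.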 The following applies: higher = more signal, called active from +8 up or from −8 down. (In general: A replicon is a self-replicating genome or part of one, used to study replication in cells.)

Assay [12] can be described thus: Pseudomonas biofilm growth suppression – PAO1 strain, BacTiter-Glo luminescence, LB-PBS, primary screen (AID 1144). The following applies: P. aeruginosa PAO1 biofilm, 12 h, higher = more signal.
Assay [13] can be described thus: basal CRE-LacZ reporter activity in PC12 – cell-based, unstimulated, primary screen (AID 1145). The following applies: no forskolin, luminescence, 4.5 h, higher = more signal, called active from +8 up or from −8 down.
The nature of assay [14]: forskolin-driven CRE-LacZ activity in PC12 – cell-based, CRE-LacZ reporter, forskolin-stimulated, primary screen (AID 1146).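 Further: PC12 cells with 6xCRE LacZ reporter stimulated by forskolin 10 µM; beta-galactosidase reporter signal reflecting CREB driven transcription.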 The note with it: luminescence, 4.5 h, higher = more signal, called active from +8 up or from −8 down.
The target in assay [15] is Streptavidin (Streptomyces avidinii) (UniProt P22629). Nature of the assay: compounds binding control protein streptavidin – biophysical, small-molecule microarray, 635/667 nm fluorescence, artefact control for SMM compound annotation, primary screen (AID 1147).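 Further: signal reflects streptavidin binding to arrayed compounds as a control protein.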 The note with it: higher = more signal.
Assay [16] in a line: probe aInhba binding on compound microarray – biochemical, small-molecule microarray, 635/667 nm fluorescence, primary screen (AID 1148).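 Further: score merges 667nm spot fluorescence with signal-to-noise for antibody binding to printed compounds.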 The following applies: higher = more signal.
Assay [17] concerns the target Torsin-1A (Homo sapiens) (UniProt O14656). The experiment in a line: TOR1A wild-type binding on microarray – cell lysate, small-molecule microarray, lysate, 635/667 nm, primary screen (AID 1149). The note with it: COS7 hTOR1A-WT lysate, 635 nm fluorescence, higher = more signal.
Assay [18] shares this target. The experiment in a line: torsin A mutant lysate binding on microarrays – cell lysate, small-molecule microarray, COS7 lysate, 635/667 nm fluorescence, primary screen (AID 1150).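 Further: score pools 667 nm emission and signal to noise measuring lysate protein binding.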 The following applies: COS7 hTOR1A mutant lysate, 635 nm fluorescence, higher = more signal.
For assay [19], the system named is Sonic hedgehog protein (Shh). Nature of the assay: Sonic hedgehog microarray binding compounds – biochemical, small-molecule microarray, 635/667 nm fluorescence, primary screen (AID 1151).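 Further: Shh protein binding to compounds spotted on small-molecule microarray slides; score combines spot fluorescence intensity with signal-to-noise across triplicate slides.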 The following applies: 635 nm fluorescence, higher = more signal.

SMILES strings stand for the structures. Activity calls are given as the source filed them. Unless noted, how the calls were made is not given here.

Torsin-1A (Homo sapiens), sequence (O14656 whole entry, looked up): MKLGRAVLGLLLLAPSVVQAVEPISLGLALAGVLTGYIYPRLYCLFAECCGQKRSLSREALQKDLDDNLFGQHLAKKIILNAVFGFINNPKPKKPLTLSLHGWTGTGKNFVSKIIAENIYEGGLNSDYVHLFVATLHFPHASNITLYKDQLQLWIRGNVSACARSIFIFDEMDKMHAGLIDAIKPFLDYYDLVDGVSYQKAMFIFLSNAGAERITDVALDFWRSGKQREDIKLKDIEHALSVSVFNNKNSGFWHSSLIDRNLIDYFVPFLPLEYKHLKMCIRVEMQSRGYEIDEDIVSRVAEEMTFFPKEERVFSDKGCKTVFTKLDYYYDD
Luciferin 4-monooxygenase (Photinus pyralis), sequence (P08659 whole entry, looked up): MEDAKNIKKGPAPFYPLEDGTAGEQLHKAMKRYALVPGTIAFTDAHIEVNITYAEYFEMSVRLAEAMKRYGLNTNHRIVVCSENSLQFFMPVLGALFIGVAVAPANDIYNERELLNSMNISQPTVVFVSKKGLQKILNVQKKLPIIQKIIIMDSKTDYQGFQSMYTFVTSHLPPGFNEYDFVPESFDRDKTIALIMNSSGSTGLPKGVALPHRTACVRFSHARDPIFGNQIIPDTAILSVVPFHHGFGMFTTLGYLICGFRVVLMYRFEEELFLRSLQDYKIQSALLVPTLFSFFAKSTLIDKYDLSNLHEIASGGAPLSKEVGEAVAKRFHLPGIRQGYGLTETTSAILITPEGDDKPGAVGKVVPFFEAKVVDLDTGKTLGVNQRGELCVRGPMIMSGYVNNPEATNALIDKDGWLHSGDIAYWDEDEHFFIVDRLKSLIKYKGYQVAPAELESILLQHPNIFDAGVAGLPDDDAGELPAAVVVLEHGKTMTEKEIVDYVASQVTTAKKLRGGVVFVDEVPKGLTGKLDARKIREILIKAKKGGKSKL
Fibroblast growth factor 2 (Homo sapiens), sequence (P09038 whole entry, looked up): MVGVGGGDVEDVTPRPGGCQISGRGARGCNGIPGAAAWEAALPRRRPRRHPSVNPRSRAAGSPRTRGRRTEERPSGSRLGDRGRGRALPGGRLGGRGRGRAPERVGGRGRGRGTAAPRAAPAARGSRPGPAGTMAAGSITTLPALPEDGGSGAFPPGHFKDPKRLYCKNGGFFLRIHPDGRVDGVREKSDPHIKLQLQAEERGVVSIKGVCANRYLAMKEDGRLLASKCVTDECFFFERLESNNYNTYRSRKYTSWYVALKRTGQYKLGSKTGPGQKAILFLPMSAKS
Follistatin (Homo sapiens), sequence (P19883 whole entry, looked up): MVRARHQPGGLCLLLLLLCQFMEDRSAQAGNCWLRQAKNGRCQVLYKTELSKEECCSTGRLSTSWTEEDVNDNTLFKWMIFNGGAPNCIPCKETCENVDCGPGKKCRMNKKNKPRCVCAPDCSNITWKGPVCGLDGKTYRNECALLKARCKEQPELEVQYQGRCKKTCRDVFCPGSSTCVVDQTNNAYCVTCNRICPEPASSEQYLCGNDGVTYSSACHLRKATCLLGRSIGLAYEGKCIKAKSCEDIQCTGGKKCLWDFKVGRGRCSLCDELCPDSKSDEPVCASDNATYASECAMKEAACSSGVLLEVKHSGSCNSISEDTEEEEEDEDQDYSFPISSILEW
Focal adhesion kinase 1 (Homo sapiens), sequence (Q05397 whole entry, looked up): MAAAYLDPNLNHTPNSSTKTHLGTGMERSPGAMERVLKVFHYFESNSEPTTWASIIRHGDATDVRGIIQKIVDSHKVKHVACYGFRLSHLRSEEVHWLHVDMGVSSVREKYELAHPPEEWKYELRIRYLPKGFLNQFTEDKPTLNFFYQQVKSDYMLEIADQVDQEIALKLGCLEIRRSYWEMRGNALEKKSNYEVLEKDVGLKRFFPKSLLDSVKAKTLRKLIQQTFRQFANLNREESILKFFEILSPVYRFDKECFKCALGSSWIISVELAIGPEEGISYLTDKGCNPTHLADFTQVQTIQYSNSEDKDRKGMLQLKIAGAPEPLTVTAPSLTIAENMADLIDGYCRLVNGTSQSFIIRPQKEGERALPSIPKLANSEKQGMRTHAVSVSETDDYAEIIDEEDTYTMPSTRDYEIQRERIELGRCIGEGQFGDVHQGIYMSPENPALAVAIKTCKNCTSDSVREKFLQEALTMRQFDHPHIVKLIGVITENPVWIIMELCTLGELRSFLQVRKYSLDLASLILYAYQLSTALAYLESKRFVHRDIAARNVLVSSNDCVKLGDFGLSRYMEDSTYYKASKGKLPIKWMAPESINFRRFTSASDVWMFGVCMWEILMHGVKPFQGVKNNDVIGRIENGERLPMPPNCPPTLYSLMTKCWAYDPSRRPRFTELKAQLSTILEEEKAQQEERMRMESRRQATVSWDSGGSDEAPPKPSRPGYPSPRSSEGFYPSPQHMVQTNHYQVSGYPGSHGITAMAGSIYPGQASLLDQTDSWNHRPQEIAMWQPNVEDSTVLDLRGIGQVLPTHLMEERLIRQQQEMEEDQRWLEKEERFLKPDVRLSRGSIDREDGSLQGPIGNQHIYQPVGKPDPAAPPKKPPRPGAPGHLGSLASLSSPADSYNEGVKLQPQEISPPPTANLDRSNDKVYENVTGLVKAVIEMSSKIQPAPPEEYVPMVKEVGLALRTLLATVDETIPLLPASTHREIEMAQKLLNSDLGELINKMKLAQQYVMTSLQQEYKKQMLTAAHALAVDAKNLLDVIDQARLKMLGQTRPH
Streptavidin (Streptomyces avidinii), sequence (P22629 whole entry, looked up): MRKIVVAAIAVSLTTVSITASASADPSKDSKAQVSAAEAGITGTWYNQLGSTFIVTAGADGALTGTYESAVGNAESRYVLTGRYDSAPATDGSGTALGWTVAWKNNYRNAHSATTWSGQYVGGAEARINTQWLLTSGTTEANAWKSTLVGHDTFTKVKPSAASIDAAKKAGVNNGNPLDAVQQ

On to `C[N+](C)(C)CCCCNC(=O)[C@H]1C[C@H]2C(=O)N3CCC[C@H]3C(=O)N2[C@H]1c1cccc(OCCO)c1`, for which the composite z-score was 3.3 in [1]; -1.41 in assay [2]; -0.444 in assay [3]; -0.944 in [4]; 1.43 in [5]; 1.41 in assay [6]. In addition, the composite z-score with Lefty1 is 0.974; in [8], -1.48; in assay [10], 0.0504; in assay [15], -0.704; in assay [16], 0.0569; with Torsin-1A (Homo sapiens) [17] it was -0.215. Further, the composite z-score came out at 0.678 with Torsin-1A (Homo sapiens) [18] and 2 in assay [19]. For the same molecule, the z-score in assay [7] is -0.613; in [9] it was -0.677 (inactive); in assay [11], 0.254 (inactive); in assay [12], -0.148 (inactive); in assay [13], -0.667 (inactive); in [14] it was -0.359 (inactive).
`CN1C=C(C(=O)OCCS(C)(=O)=O)C(C(=O)OCCS(C)(=O)=O)=CC(c2ccc(CO)cc2)=CC1C1CC1` (stereo not given): the composite z-score in assay [1] was -0.281; in [2], 0.138; in assay [3] it was 0.0684; in [4] it was 0.28; in assay [5] it was 0.126; in [6], -0.101. In addition, the composite z-score is 0.53 with Lefty1; 0.922 in assay [8]; 0.0929 in assay [10]; -0.0005 in assay [15]; 0.149 in [16]; 0.738 with Torsin-1A (Homo sapiens) [17]. Also, the figures for the composite z-score (with Torsin-1A (Homo sapiens) [18]; in [19]) were 0.5 and 0.457, respectively. Moreover, the z-score in [7] was 1.48; in assay [9], -1.5 (inactive); in assay [11], -0.95 (inactive); in assay [12], 0.706 (inactive); in assay [13], -0.205 (inactive); in [14], -0.507 (inactive).
Turning to `NC(=O)NCC#Cc1ccc2c(c1)[C@]1(C(=O)N2)[C@H](C(N)=O)[C@H]2C(=O)O[C@H](c3ccccc3)[C@H](c3ccccc3)N2[C@@H]1c1ccc(O)cc1`, the composite z-score in [1] was -0.407; in [2], -0.655; in assay [3], -0.209; in assay [4] it was 0.513; in assay [5], 0.336; in [6], 0.383. Moreover, the composite z-score was -1.01 in the assay with Lefty1; 0.623 in [8]; 0.0344 in assay [10]; -0.104 in [15]; 1.34 in assay [16]; 0.2 with Torsin-1A (Homo sapiens) [17]. Also, the composite z-score was 1 in the assay with Torsin-1A (Homo sapiens) [18] and -0.41 in assay [19]. In addition, the z-score in assay [7] is -1.27; in assay [9], -0.192 (inactive); in [11], -0.0803 (inactive); in assay [12] it was -0.00225 (inactive); in assay [13] it was 0.712 (inactive); in assay [14], -0.0696 (inactive).
As for `CN(C)CCCCCCNC(=O)[C@H]1C[C@H]2C(=O)N3CCC[C@H]3C(=O)N2[C@H]1c1ccc(O)cc1`, the composite z-score worked out at 2.74 in [1]; 1.24 in [2]; 1.03 in assay [3]; 0.678 in [4]; 1.34 in [5]; 1.48 in assay [6]. The composite z-score in the assay with Lefty1 stood at 1.39; in assay [8] it was 0.622; in assay [10], 0.899; in assay [15], 0.192; in assay [16], 0.019; with Torsin-1A (Homo sapiens) [17] it was 1.95. The composite z-score is -0.118 with Torsin-1A (Homo sapiens) [18] and 2.04 in assay [19]. In addition, the z-score in [7] was -0.727; in assay [9] it was -0.171 (inactive); in assay [11], -0.865 (inactive); in assay [12], 0.332 (inactive); in assay [13] it was -0.268 (inactive); in assay [14], -0.933 (inactive).
Regarding `CCOC(=O)C[C@H]1[C@H](OC(=O)c2ccc(C(=O)c3ccccc3)cc2)[C@@H](NC(=O)c2ccccc2)c2cc(OCCCO)ccc2N1C(=O)c1ccc2ccccc2n1`, the composite z-score is 1.03 in assay [1]; 1.06 in [2]; 0.281 in assay [3]; 0.788 in [4]; -0.0746 in assay [5]; -0.268 in assay [6]. For the same molecule, the composite z-score was 0.536 with Lefty1; 0.324 in [8]; 0.152 in assay [10]; 1.22 in [15]; -0.0468 in [16]; 0.478 with Torsin-1A (Homo sapiens) [17]. Moreover, the figures for the composite z-score (with Torsin-1A (Homo sapiens) [18]; in [19]) were 0.179 and -0.25, respectively. Further, the z-score in assay [7] was 0.586; in assay [9], -0.417 (inactive); in [11], -0.0123 (inactive); in [12] it was 0.0501 (inactive); in assay [13], 3.66 (inactive); in assay [14], -0.712 (inactive).
Take `COC(=O)[C@@]1(Cc2ccccc2)[C@H]2c3cc(C(=O)N4CCCC4)n(Cc4ccc(S(C)(=O)=O)cc4)c3C[C@H]2CN1C(=O)c1ccccc1`: the composite z-score is 1.27 in [1]; 1.27 in [2]; 2.05 in assay [3]; 1 in [4]; 1.03 in assay [5]; -0.771 in [6]. The composite z-score is -0.07 in the assay with Lefty1; 1.08 in [8]; -0.0831 in assay [10]; 2.21 in assay [15]; 0.401 in assay [16]; 0.758 in the assay with Torsin-1A (Homo sapiens) [17]. The results for the composite z-score (in the assay with Torsin-1A (Homo sapiens) [18]; in assay [19]) were 0.81 and -0.344, respectively. The z-score in assay [7] is 0.687; in assay [9], 1.3 (inactive); in assay [11], -1.22 (inactive); in [12] it was 0.779 (inactive); in [13], 0.959 (inactive); in assay [14], 0.266 (inactive).
